# Reference: PubChem BioAssay (NCATS)
# Where “and” joins values, the source holds several entries; their conditions need not be identical. Equal entries are not always repeated. Results filed as inconclusive are left out. Where a call stands in place of a potency, no number is given. Values without a mark were called inactive. Calls of active or inactive are those of the source. Calls follow the shape of the dose curve; as a rule, active = well fitted inhibition curve with a large enough effect; inconclusive = small, poorly fitted or top-dose-only effect; inactive = flat fitted curve, though single readings scatter.
# Columns and labels:
# [1] = system: CRL-7250; assay: qHTS assay to identify novel small-molecules to repurpose for Merkel cell carcinoma treatment (AID 1296009); conditions: MCC and control cell lines, CellTiter-Glo viability, 72 h; series mostly up to 44.8 µM
# How it was run: (§1)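 Cell viability measured by CellTiter-Glo following 72 hr compound treatment at 37 degree celsius, with NPC and MIPE libraries tested in 8- and 11-point concentration series.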
# [2] = system: CRL-7250; assay: Cytotoxic Profiling of Annotated Libraries Using Quantitative High-Throughput Screening (AID 1296008); conditions: Five cell lines viability, CellTiter-Glo ATP luminescence, 48-72 h; max response: hits give low values; also: potency is read from the fitted curve at half-maximal effect
# How it was run: (§2)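 Cytotoxicity was measured as CellTiter-Glo ATP luminescence, read after 10 min at room temperature. Compound treatment of the cells lasted 48 or 72 hr at 37 degrees Celsius in a qHTS format.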
# [3] = system: HaCat; assay: as above; conditions: Five cell lines viability, CellTiter-Glo ATP luminescence, 48-72 h; max response: hits give low values
# How it was run: as §2
# [4] = system: KB-3-1; assay: as above; conditions: Five cell lines viability, CellTiter-Glo ATP luminescence, 48-72 h; max response: hits give low values
# How it was run: as §2
# [5] = system: NIH3T3; assay: as above; conditions: Five cell lines viability, CellTiter-Glo ATP luminescence, 48-72 h; max response: hits give low values
# How it was run: as §2
# [6] = system: HACAT; assay: qHTS assay to identify novel small-molecules to repurpose for Merkel cell carcinoma treatment (AID 1296009); conditions: MCC and control cell lines, CellTiter-Glo viability, 72 h; at 44.8 µM (top of the series) unless noted
# How it was run: as §1
# [7] = system: N140; assay: qHTS profiling for inhibitors of Plasmodium falciparum proliferation (AID 504749); also: potency is read from the fitted curve at half-maximal effect; conditions: P. falciparum in erythrocytes, SYBR Green DNA, 72 h; series mostly up to 28.7 µM
# How it was run: (§3)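 In a 72 h erythrocytic culture (37 C, humidified, 5% CO2) at 2.5% hematocrit and 0.3% starting parasitemia, compounds were tested; SYBR Green I in detergent lysis buffer stained parasite DNA overnight.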
# [8] = system: P93_24; assay: as above; conditions: P. falciparum in erythrocytes, SYBR Green DNA, 72 h; series mostly up to 28.7 µM
# How it was run: as §3
# [9] = system: P94_40; assay: as above; conditions: P. falciparum in erythrocytes, SYBR Green DNA, 72 h; series mostly up to 28.7 µM
# How it was run: as §3
# [10] = system: PAD; assay: as above; conditions: P. falciparum in erythrocytes, SYBR Green DNA, 72 h; series mostly up to 28.7 µM
# How it was run: as §3
# [11] = system: PC15; assay: as above; conditions: P. falciparum in erythrocytes, SYBR Green DNA, 72 h; series mostly up to 28.7 µM
# How it was run: as §3
# [12] = system: PC26; assay: as above; conditions: P. falciparum in erythrocytes, SYBR Green DNA, 72 h; series mostly up to 28.7 µM
# How it was run: as §3
# [13] = system: PC49; assay: as above; conditions: P. falciparum in erythrocytes, SYBR Green DNA, 72 h; series mostly up to 28.7 µM
# How it was run: as §3
# [14] = system: SC27B; assay: as above; conditions: P. falciparum in erythrocytes, SYBR Green DNA, 72 h; series mostly up to 28.7 µM
# How it was run: as §3
# [15] = system: TAB109; assay: as above; conditions: P. falciparum in erythrocytes, SYBR Green DNA, 72 h; series mostly up to 28.7 µM
# How it was run: as §3
# [16] = system: TAB113; assay: as above; conditions: P. falciparum in erythrocytes, SYBR Green DNA, 72 h; series mostly up to 28.7 µM
# How it was run: as §3
# [17] = system: TAB165; assay: as above; conditions: P. falciparum in erythrocytes, SYBR Green DNA, 72 h; series mostly up to 28.7 µM
# How it was run: as §3
# [18] = system: W2; assay: as above; conditions: P. falciparum in erythrocytes, SYBR Green DNA, 72 h; series mostly up to 28.7 µM
# How it was run: as §3
# [19] = system: HEK293; assay: Cytotoxic Profiling of Annotated Libraries Using Quantitative High-Throughput Screening (AID 1296008); conditions: Five cell lines viability, CellTiter-Glo ATP luminescence, 48-72 h; max response: hits give low values; also: potency is read from the fitted curve at half-maximal effect
# How it was run: as §2
# Also: nearly all actives have a fitted effect of over 60% in size.
smiles,measurement,setting,value
CN1CCN(CCCN2c3ccccc3Sc3ccc(Cl)cc32)CC1,outcome,[1],inactive
C[C@]12CCC(=O)C(O)=C1CC[C@@H]1[C@@H]2CC[C@]2(C)C(=O)CC[C@@H]12,max response,[2],-13.2%
same,max response,[3],-15.5%
same,max response,[4],-15.7%
same,max response,[5],-5.78%
CC1=C2C[C@@H]3[C@@H](CC=C4C[C@@H](O)CC[C@@]43C)[C@@H]2CC[C@]12O[C@H]1C[C@H](C)CN[C@H]1[C@H]2C,max response,[2],4.78%
same,outcome,[3],inactive
same,max response,[4],6.86%
same,max response,[5],0.588%
same,outcome,[6],inactive
c1ccc(C2CC2)c(OCC2=NCCN2)c1,Potency,[7],inactive
same,Potency,[8],inactive
same,Potency,[9],inactive
same,Potency,[10],inactive
same,Potency,[11],inactive
same,Potency,[12],inactive
same,Potency,[13],inactive
same,Potency,[14],inactive
same,Potency,[15],inactive
same,Potency,[16],inactive
same,Potency,[17],inactive
same,Potency,[18],13.5 µM (active)
same,max response,[19],-2.25%
same,outcome,[3],inactive
same,max response,[4],1.77%
same,max response,[5],-5.7%
same,outcome,[6],inactive
Fc1ccc(C(OCCN2CCN(CCCc3ccccc3)CC2)c2ccc(F)cc2)cc1,Potency,[7],5.01 µM (active)
same,Potency,[8],4.47 µM (active)
same,Potency,[9],7.94 µM (active)
same,Potency,[10],8.91 µM (active)
same,Potency,[11],11.2 µM (active)
same,Potency,[12],12 µM (active)
same,Potency,[13],8.91 µM (active)
same,Potency,[14],8.91 µM (active)
same,Potency,[15],7.94 µM (active)
same,Potency,[16],8.91 µM (active)
same,Potency,[17],4.47 µM (active)
same,Potency,[18],4.26 µM (active)
same,Potency,[2],13.2 µM (active)
same,Potency,[19],18.7 µM (active) and 21.1 µM (active)
same,Potency,[4],23.1 µM (active)
Oc1cc(Cl)ccc1Oc1ccc(Cl)cc1Cl,Potency,[7],3.16 µM (active)
same,Potency,[8],6.31 µM (active)
same,Potency,[9],4.47 µM (active)
same,Potency,[10],5.01 µM (active)
same,Potency,[11],7.08 µM (active)
same,Potency,[12],7.57 µM (active)
same,Potency,[13],12.6 µM (active)
same,Potency,[14],4.47 µM (active)
same,Potency,[15],10 µM (active)
same,Potency,[16],4.47 µM (active)
same,Potency,[17],3.55 µM (active)
same,Potency,[18],3.38 µM (active)
same,Potency,[2],39.4 µM (active)
same,Potency,[19],22.1 µM (active)
same,max response,[4],3.49%
Nc1cc(-c2ccncc2)c[nH]c1=O,outcome,[1],inactive
OCCN(CCO)c1nc(N2CCCCC2)c2nc(N(CCO)CCO)nc(N3CCCCC3)c2n1,outcome,[1],inactive
c1ccc2c(c1)OCC(C1=NCCN1)O2 (stereo not given),Potency,[7],inactive
same,Potency,[8],inactive
same,Potency,[9],inactive
same,Potency,[10],inactive
same,Potency,[11],inactive
same,Potency,[12],inactive
same,Potency,[14],inactive
same,Potency,[15],inactive
same,Potency,[16],inactive
same,Potency,[17],inactive
same,Potency,[2],23.7 µM (active)
same,Potency,[19],18.8 µM (active)
same,max response,[4],29.1%
same,Potency,[5],15 µM (active)
CCC(COC(=O)c1cc(OC)c(OC)c(OC)c1)(c1ccccc1)N(C)C (stereo not given),Potency,[7],inactive
same,Potency,[8],inactive
same,Potency,[10],inactive
same,Potency,[11],inactive
same,Potency,[12],inactive
same,Potency,[13],inactive
same,Potency,[14],inactive
same,Potency,[15],inactive
same,Potency,[16],inactive
same,Potency,[18],6.75 µM (active)
same,max response,[2],-3.97%
same,outcome,[3],inactive
same,max response,[4],3.84%
same,outcome,[5],inactive
same,outcome,[6],inactive
CO[C@]12CC[C@@]3(C[C@@H]1[C@](C)(O)C(C)(C)C)[C@@H]1Cc4ccc(O)c5c4[C@@]3(CCN1CC1CC1)[C@H]2O5,Potency,[19],21.5 µM (active)
CO/N=C1\CN(c2nc3c(cc2F)c(=O)c(C(=O)O)cn3C2CC2)CC1CN (stereo not given),outcome,[1],inactive
CC(C)=CCOc1c2occc2cc2ccc(=O)oc12,max response,[2],-11.3%
same,outcome,[3],inactive
same,max response,[4],-18.5%
same,max response,[5],-0.907%
same,outcome,[6],inactive
COc1ccc2c(c1OC)CN1CCc3cc4c(cc3C1C2)OCO4 (stereo not given),Potency,[19],9.44 µM (active) and 935 nM (active)
same,max response,[3],1.37%
same,outcome,[3],inactive
same,max response,[4],-7.53% and -10%
same,max response,[5],-8.93%
same,outcome,[6],inactive
CN(CCOc1ccc(NS(C)(=O)=O)cc1)CCc1ccc(NS(C)(=O)=O)cc1,outcome,[1],inactive
O=C(O)P(=O)(O)O,max response,[4],-7.16%
same,outcome,[1],inactive
O=C1NCN(c2ccccc2)C12CCN(CC1COc3ccccc3O1)CC2 (stereo not given),Potency,[7],inactive
same,Potency,[8],inactive
same,Potency,[9],inactive
same,Potency,[11],inactive
same,Potency,[12],inactive
same,Potency,[13],inactive
same,Potency,[14],inactive
same,Potency,[15],inactive
same,Potency,[16],inactive
same,Potency,[17],inactive
same,max response,[2],-15.4%
same,max response,[3],4.17%
same,max response,[4],-9.57%
same,max response,[5],-1.57%
CC(=O)[C@H]1CC[C@H]2[C@@H]3CC[C@H]4C[C@H](O)CC[C@]4(C)[C@H]3C(=O)C[C@]12C,Potency,[7],inactive
same,Potency,[8],inactive
same,Potency,[9],inactive
same,Potency,[10],inactive
same,Potency,[11],inactive
same,Potency,[12],inactive
same,Potency,[13],inactive
same,Potency,[14],inactive
same,Potency,[15],inactive
same,Potency,[16],inactive
same,Potency,[17],inactive
same,Potency,[18],inactive
same,max response,[2],-2.84%
same,max response,[3],0.502%
same,max response,[4],-4.21%
same,outcome,[5],inactive
CN(C)[C@@H]1C(=O)C(C(N)=O)=C(O)[C@@]2(O)C(=O)C3=C(O)c4c(O)ccc(Cl)c4[C@@H](O)[C@H]3C[C@@H]12,outcome,[1],inactive
CCN(CC)CCN1C(=O)CN=C(c2ccccc2F)c2cc(Cl)ccc21,Potency,[7],inactive
same,Potency,[10],inactive
same,Potency,[11],inactive
same,Potency,[12],inactive
same,Potency,[13],inactive
same,Potency,[14],inactive
same,Potency,[16],inactive
same,Potency,[18],4.78 µM (active)
same,max response,[2],-7.13%
same,max response,[3],0.85%
same,max response,[4],-5.99%
same,outcome,[5],inactive
CN1CCC(=C2c3ccccc3C=Cc3ccccc32)CC1,outcome,[1],inactive
O=C(c1ccc(OCCN2CCCCC2)cc1)c1c(-c2ccc(O)cc2)sc2cc(O)ccc12,outcome,[1],inactive
CC1=C(C(=O)O)N2C(=O)[C@@H](NC(=O)[C@H](N)c3ccc(O)cc3)[C@H]2SC1,outcome,[1],inactive
